The values below come from PubChem BioAssay (EPA / NIEHS).

Each structure is given as a SMILES string. Activity calls are given as the source filed them. The calls were made as follows: active = hit-call score of the fitted dose curve at least 0.9, where 1 is the maximum; inactive = score below 0.9.

Details in all cases: mRNA level, 48 h; actives raise or lower the signal
Read-out in experiment [1]: sulfotransferase 2A1 (SULT2A1), SULT2A1 (gene 6822)
In words: LTEA_HepaRG_SULT2A1: Life Technologies and Expression Analysis (LTEA) Assay for sulfotransferase 2A1 (SULT2A1) using HepaRG (AID 2283531). An outline of the steps: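 HepaRG, 48 h chemical exposure, 8-pt half-log curve from 100 uM in 0.5% DMSO, duplicates. Readout: TaqMan qRT-PCR of SULT2A1 mRNA, housekeeping-normalized. Bidirectional fit vs DMSO baseline.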

Read-out in experiment [2]: Transforming Growth Factor (TGFA), TGFA (gene 7039)
In words: LTEA_HepaRG_TGFA: Life Technologies and Expression Analysis (LTEA) Assay for Transforming Growth Factor (TGFA) using HepaRG (AID 2283532). An outline of the steps: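 Differentiated HepaRG cells exposed 48 hours in serum-free induction medium, 0.5% DMSO vehicle, 8-point half-log series from 100 uM, in duplicate. TGFA mRNA by TaqMan qRT-PCR, normalised to ACTB, GAPDH, POLR2A; bidirectional fit versus DMSO.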

Read-out in experiment [3]: Transforming Growth Factor (TGFB1), TGFB1 (gene 7040)
Kind of experiment: LTEA_HepaRG_TGFB1: Life Technologies and Expression Analysis (LTEA) Assay for Transforming Growth Factor (TGFB1) Transporter using HepaRG (AID 2283533). The method in brief: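 qRT-PCR readout of TGFB1 transcript in HepaRG lysates, normalized to three housekeeping genes; gain or loss of signal fitted relative to 0.5% DMSO vehicle. Exposure: 48 h, 8-point curve from 100 uM, duplicate wells.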

Read-out in another experiment: TIMP1, TIMP1 (gene 7076)
Kind of experiment: LTEA_HepaRG_TIMP1: Life Technologies and Expression Analysis (LTEA) Assay for TIMP1 using HepaRG (AID 2283534).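 Also: TaqMan qRT-PCR signal normalized to ACTB GAPDH and POLR2A housekeeping genes.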 An outline of the steps: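 HepaRG, 48 h exposure, 8-pt half-log series from 100 uM in 0.5% DMSO, duplicates; TIMP1 transcript by Fluidigm qRT-PCR, housekeeping-normalized; bidirectional curve fit vs DMSO baseline.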

Read-out in experiment [4]: Tumor necrosis factor receptor 1 (TNFRSF1A), TNFRSF1A (gene 7132)
Kind of experiment: LTEA_HepaRG_TNFRSF1A: Life Technologies and Expression Analysis (LTEA) Assay for Tumor necrosis factor receptor 1 (TNFRSF1A) using HepaRG (AID 2283535). The method in brief: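 HepaRG, 48 h plating then 48 h chemical exposure, serum-free induction media; 8-pt CRC from 100 uM, half-log, 0.5% DMSO vehicle, duplicates. Readout: TaqMan qRT-PCR (Fluidigm), housekeeping-gene normalized; bidirectional fit vs DMSO.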

Read-out in experiment [5]: Thyroid Hormone Responsive (THRSP), THRSP (gene 7069)
In words: LTEA_HepaRG_THRSP: Life Technologies and Expression Analysis (LTEA) Assay for Thyroid Hormone Responsive (THRSP) using HepaRG (AID 2283536). The method in brief: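 Differentiated HepaRG cells treated 48 h in serum-free induction medium with 8 half-log concentrations up to 100 uM (0.5% DMSO), duplicates. THRSP mRNA by TaqMan qRT-PCR normalised to ACTB, GAPDH, POLR2A; bidirectional fit versus DMSO.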

Read-out in experiment [6]: Cellular tumor antigen p53 (Homo sapiens) (UniProt P04637)
In words: LTEA_HepaRG_TP53: Life Technologies and Expression Analysis (LTEA) Assay for Tumor Protein P53 (TP53) using HepaRG (AID 2283537). The method in brief:
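TP53 transcript measured by qRT-PCR, normalized to three housekeeping genes, after 48 h treatment of human HepaRG cultures with chemicals from 100 uM downward in half-log steps (0.5% DMSO vehicle, serum-free induction medium). Up- or down-regulation fitted against DMSO.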

Read-out in experiment [7]: UDP glucuronosyltransferase (UGT1A1), UGT1A1 (gene 54658)
Kind of experiment: LTEA_HepaRG_UGT1A1: Life Technologies and Expression Analysis (LTEA) Assay for UDP glucuronosyltransferase (UGT1A1) using HepaRG (AID 2283538). An outline of the steps:
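HepaRG cells, 0.5% DMSO vehicle, 48 h exposure in serum-free induction medium to 8-point half-log series topping at 100 uM, in duplicate. UGT1A1 mRNA by Fluidigm qRT-PCR, normalized to ACTB/GAPDH/POLR2A; bidirectional fit versus DMSO.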

Read-out in experiment [8]: UDP glucuronosyltransferase (UGT1A6), UGT1A6 (gene 54578)
In words: LTEA_HepaRG_UGT1A6: Life Technologies and Expression Analysis (LTEA) Assay for UDP glucuronosyltransferase (UGT1A6) using HepaRG (AID 2283539). An outline of the steps: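 qRT-PCR readout of UGT1A6 mRNA (normalized to ACTB/GAPDH/POLR2A) in differentiated HepaRG cells after 48 h chemical exposure; 8 concentrations, top 100 uM, half-log steps, 0.5% DMSO. Bidirectional curve fit relative to DMSO baseline.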

Read-out in experiment [9]: solute carrier (SLCO1B1), SLCO1B1 (gene 10599)
In words: LTEA_HepaRG_SLCO1B1: Life Technologies and Expression Analysis (LTEA) Assay for solute carrier (SLCO1B1) using HepaRG (AID 2283530). The method in brief:
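SLCO1B1 transcript read by qRT-PCR (Fluidigm arrays), normalized to three housekeeping genes, after 48 h chemical exposure of HepaRG cells; bidirectional concentration-response fitting versus 0.5% DMSO baseline. Eight-point half-log series, maximum 100 uM.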

Cellular tumor antigen p53 (Homo sapiens), sequence (P04637 whole entry, looked up): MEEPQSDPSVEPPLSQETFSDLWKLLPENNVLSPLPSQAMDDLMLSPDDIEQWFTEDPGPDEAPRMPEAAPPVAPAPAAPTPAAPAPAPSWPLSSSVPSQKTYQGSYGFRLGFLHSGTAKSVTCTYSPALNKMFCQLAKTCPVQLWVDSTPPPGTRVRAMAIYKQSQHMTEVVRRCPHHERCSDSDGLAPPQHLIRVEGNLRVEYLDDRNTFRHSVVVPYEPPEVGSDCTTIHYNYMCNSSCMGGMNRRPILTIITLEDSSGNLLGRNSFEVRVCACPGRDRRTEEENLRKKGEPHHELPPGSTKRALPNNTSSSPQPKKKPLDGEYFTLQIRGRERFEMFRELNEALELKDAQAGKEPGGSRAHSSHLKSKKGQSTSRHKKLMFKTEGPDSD

Take `C=CCOC(=O)C(C)(C)OC(=O)c1cc(-n2c(=O)cc(C(F)(F)F)n(C)c2=O)ccc1Cl`: the outcome is “inactive” in [1]; “inactive” in [2]; “inactive” in experiment [3]; “inactive” in the experiment with TIMP1, TIMP1 (gene 7076); “inactive” in experiment [4]; “inactive” in experiment [5]. In addition, the molecule was classed as inactive in [6] and in experiment [8]. Also, in experiment [7], the AC50 was 23.1 µM (active).
In the case of `CSC(=O)c1c(C(F)F)nc(C(F)(F)F)c(C(=O)SC)c1CC(C)C`, the outcome was “inactive” in experiment [9]; “inactive” in experiment [1]; “inactive” in experiment [2]; “inactive” in [3]; “inactive” in the experiment with TIMP1, TIMP1 (gene 7076); “inactive” in experiment [4]. Also, the molecule was called inactive in experiment [5], in experiment [6] and in experiment [8]. Also, the AC50 in experiment [7] was 11.7 µM (active).
With `CC(C)N1C(=O)N(c2ccccc2)CSC1=NC(C)(C)C`, the concentration at half-maximal activity (AC50) in [1] was 96.5 µM (active); in experiment [2], 79.4 µM (active); in [6], 76.2 µM (active); in [7] it was 88.8 µM (active); in [8] it was 85.1 µM (active). For the same molecule, the outcome in experiment [3] was “inactive”; with TIMP1, TIMP1 (gene 7076) it was “inactive”; in experiment [4] it was “inactive”; in [5], “inactive”.
With `CCN(CC)c1nc(C)cc(OP(=S)(OC)OC)n1`, the outcome in [9] was “inactive”; in [1], “inactive”; in [2], “inactive”; in experiment [3] it was “inactive”; with TIMP1, TIMP1 (gene 7076) it was “inactive”; in [4] it was “inactive”. Further, the outcome in experiment [5] and in experiment [6] was inactive. Further, the AC50 in experiment [7] was 12.8 µM (active); in [8], 3.58 µM (active).
As to `O=C1C2CC=CCC2C(=O)N1SC(Cl)(Cl)Cl` (stereo unspecified), the outcome in [9] was “inactive”; in [1] it was “inactive”; in experiment [2], “inactive”; in experiment [3], “inactive”; with TIMP1, TIMP1 (gene 7076) it was “inactive”; in experiment [4], “inactive”. For the same molecule, the outcome in experiment [6], in [7] and in [8] was inactive. For the same molecule, in experiment [5], the AC50 was 16.2 µM (active).
Take `CN/C(=N\[N+](=O)[O-])NCc1cnc(Cl)s1`: the outcome is “inactive” in experiment [9]; “inactive” in [1]; “inactive” in experiment [2]; “inactive” in experiment [3]; “inactive” with TIMP1, TIMP1 (gene 7076); “inactive” in [4]. Besides, the call in experiment [6] and in experiment [8] was inactive. In addition, the AC50 in experiment [5] and in experiment [7] was 50 µM (active) in each case.
For the molecule `CNC(=O)Oc1cccc2ccccc12`, the outcome in experiment [9] was “inactive”; in experiment [1], “inactive”; in experiment [2] it was “inactive”; in experiment [3], “inactive”; with TIMP1, TIMP1 (gene 7076), “inactive”; in [4] it was “inactive”. For the same molecule, the molecule was called inactive in [5], in experiment [6] and in experiment [8]. In addition, in experiment [7], the AC50 was 50 µM (active).
Take `COc1ccc(-c2ccccc2)cc1NNC(=O)OC(C)C`: the outcome was “inactive” in [9]; “inactive” in experiment [1]; “inactive” in experiment [2]; “inactive” in experiment [3]; “inactive” with TIMP1, TIMP1 (gene 7076); “inactive” in experiment [4]. In addition, the molecule was classed as inactive in experiment [5], in experiment [6], in experiment [7] and in experiment [8].
Take `CCCCC(C#N)(Cn1cncn1)c1ccc(Cl)cc1` (stereo unspecified): the outcome in experiment [9] was “inactive”; in [1], “inactive”; in experiment [2] it was “inactive”; with TIMP1, TIMP1 (gene 7076), “inactive”; in [4], “inactive”; in experiment [6], “inactive”. Also, in experiment [8], the outcome was inactive. Moreover, the results for the AC50 in [3], in [5] and in experiment [7] were 50 µM (active), 25 µM (active) and 12.2 µM (active), respectively.
For `CCOP(=S)(OCC)Oc1nc(Cl)n(C(C)C)n1`, the outcome in [1] was “inactive”; in [2] it was “inactive”; in experiment [3], “inactive”; with TIMP1, TIMP1 (gene 7076), “inactive”; in [4], “inactive”; in experiment [6], “inactive”. In [8], the result was inactive. Further, the concentration at half-maximal activity (AC50) in experiment [5] is 26.1 µM (active); in experiment [7], 12.5 µM (active).
On to `N#Cc1c(Cl)cccc1Cl`, for which the outcome in experiment [1] was “inactive”; in [2], “inactive”; in [3], “inactive”; in the experiment with TIMP1, TIMP1 (gene 7076) it was “inactive”; in [4] it was “inactive”; in [5], “inactive”. In addition, the molecule was classed as inactive in experiment [6], in [7] and in [8].

For orientation: AC50 means the concentration at which the activity in the assay is half-maximal.
